SMILES strings stand for the structures. Hit rate of the full screen: of about 310,000 compounds, about 14,000 (4.5%) showed an effect of 50% or more. Effects have a minus sign here. The entries come from a sample that favours strong results as a whole.
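Further: peak tail current of the secondary pulse compared with the same well before compound.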

The target in the test is human ether-à-go-go-related gene (hERG) potassium channel (human, UniProt Q12809). Nature of the test: primary screen, population patch clamp on CHO cells stably expressing hERG; higher = less effect of the substance.
Chain of human ether-à-go-go-related gene (hERG) potassium channel (Q12809 whole entry, looked up): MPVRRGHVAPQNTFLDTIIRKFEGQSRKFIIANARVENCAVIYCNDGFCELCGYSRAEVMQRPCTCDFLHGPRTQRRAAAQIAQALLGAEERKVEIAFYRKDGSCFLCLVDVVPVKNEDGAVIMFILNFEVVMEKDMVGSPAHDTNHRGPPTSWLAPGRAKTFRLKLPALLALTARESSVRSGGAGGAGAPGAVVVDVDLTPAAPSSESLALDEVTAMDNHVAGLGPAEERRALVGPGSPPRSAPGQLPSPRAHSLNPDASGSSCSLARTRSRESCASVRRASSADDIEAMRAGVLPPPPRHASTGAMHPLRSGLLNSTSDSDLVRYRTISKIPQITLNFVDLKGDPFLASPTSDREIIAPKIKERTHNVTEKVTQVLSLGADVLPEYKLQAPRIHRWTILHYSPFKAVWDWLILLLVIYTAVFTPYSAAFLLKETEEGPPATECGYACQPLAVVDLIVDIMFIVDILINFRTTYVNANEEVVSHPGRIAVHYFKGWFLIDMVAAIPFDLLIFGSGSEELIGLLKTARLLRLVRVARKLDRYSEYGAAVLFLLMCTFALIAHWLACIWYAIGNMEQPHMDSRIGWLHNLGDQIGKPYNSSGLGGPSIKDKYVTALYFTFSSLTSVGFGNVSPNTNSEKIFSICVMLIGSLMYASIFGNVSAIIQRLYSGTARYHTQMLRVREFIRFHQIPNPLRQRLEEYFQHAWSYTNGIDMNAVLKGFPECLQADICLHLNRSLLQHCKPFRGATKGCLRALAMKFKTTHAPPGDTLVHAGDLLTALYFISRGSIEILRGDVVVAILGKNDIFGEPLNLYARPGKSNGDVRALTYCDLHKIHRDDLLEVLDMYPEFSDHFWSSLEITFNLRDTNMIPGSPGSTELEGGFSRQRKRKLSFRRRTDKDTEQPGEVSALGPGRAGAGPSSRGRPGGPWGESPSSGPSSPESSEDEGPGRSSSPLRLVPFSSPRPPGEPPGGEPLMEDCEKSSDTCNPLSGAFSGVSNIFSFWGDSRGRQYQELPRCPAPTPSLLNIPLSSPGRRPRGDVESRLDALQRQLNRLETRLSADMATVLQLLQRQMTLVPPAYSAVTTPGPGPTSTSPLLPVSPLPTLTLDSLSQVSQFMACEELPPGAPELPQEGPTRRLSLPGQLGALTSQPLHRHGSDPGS
Regarding `CC1CCN(CCCNC(=O)c2nn(C)c3c2CS(=O)(=O)c2ccccc2-3)CC1`, the “hERG current change (%, negative = inhibition) at 10uM” value stood at -23.6%. As for `O=C(COC(=O)c1ccc(Br)o1)NCc1cccs1`, the figure is -4.11%; as for `COc1cc(CC(=O)OCC(=O)NC2CC2)cc(OC)c1OC`, 10.4%; as for `CCCCOC(=O)CN1C(=O)c2ccc(C(=O)OCCCC)cc2C1=O`, 4.54%. As for `CN(c1ccccc1)c1ncccn1`, the figure is 18%; as for `C(#Cc1ccccc1)C[N+]1(CC#Cc2ccccc2)CCCCC1.[Br-]`, -55.8%; as for `CC(=O)Nc1ccc(NC(=O)c2oc3cc(C)c(C)cc3c2C)cc1`, 7.5%. As for `O=C(Nc1ccccc1)N(CCc1nc2ccccc2[nH]1)C1CCCC1`, the figure is -24%; as for `CCc1ccccc1NC(=O)C1CCCN1S(=O)(=O)c1ccc2c(c1)n(C)c(=O)c(=O)n2C` (centres unmarked), -3.91%. With `CC(C)C(=O)Nc1ccccc1C(=O)OCC(=O)c1ccc2c(c1)OCCO2`, the “hERG current change (%, negative = inhibition) at 10uM” value was determined as -10.4%. For `CC(C)[C@H](NS(=O)(=O)c1ccc(Cl)cc1)C(=O)OCC(=O)c1c(N)n(C)c(=O)n(C)c1=O` the value was -39.9%. As for `CN1CCN(c2ncnc3nc[nH]c23)CC1`, the figure is 18.5%.

Consider `COc1cccc(-c2nn(-c3ccccc3)cc2CN2CCCO2)c1`, for which the “hERG current change (%, negative = inhibition) at 10uM” value is -5.81%. As for `CC1CN(C(=O)/C=C/c2ccc(SC(F)F)cc2)CC(C)O1` (centres unmarked), the figure is -59.6%. For `CC(c1ccccc1)N(CCC(c1ccccc1)C1CCOC(C)(C)C1)C(=O)c1ccco1` (centres unmarked), the “hERG current change (%, negative = inhibition) at 10uM” value came to -22.2%. As for `Cc1ccc(/C=C/C2=NN(Cc3ccccc3Cl)C(=O)CC2)cc1`, the figure is -4.44%; as for `COc1ccc(C2c3c(ncn(CCCN4CCOCC4)c3=N)Oc3ccc4ccccc4c32)cc1OC` (centres unmarked), -51.3%.

Consider `CC(C)C(=O)NC(=S)Nc1sc2c(c1C(N)=O)CCCC2`, for which the “hERG current change (%, negative = inhibition) at 10uM” value was 13.5%.

As for `Cc1ccc(S(=O)(=O)N2CCN(S(C)(=O)=O)C2c2ccccc2)cc1` (centres unmarked), the “hERG current change (%, negative = inhibition) at 10uM” value was found to be -37.2%.

For `CSc1ccccc1C(=O)C1CCCN(C(=O)c2cc(C(C)C)no2)C1` (centres unmarked), the “hERG current change (%, negative = inhibition) at 10uM” value was -69.6%. For `COCCn1c(SCC(=O)N2CCCc3ccccc32)nc2cccnc21` the value was -16.5%; for `NNC(=O)c1ccc(Cn2cc(Cl)cn2)o1`, 15.6%. As for `Cc1cc(C(C)(C)CC(C)(C)C)ccc1OCCOCC[N+](C)(C)Cc1ccccc1.[Cl-]`, the figure is -80.9%. On to `CCN(CCCNC(=O)c1cc2c(-c3cccc(OC)c3)nn(C)c2s1)Cc1ccccc1`, for which the “hERG current change (%, negative = inhibition) at 10uM” value is recorded as -68.1%. As for `Brc1ccc2ncnc(NCc3ccccc3)c2c1`, the figure is -10.3%.

Consider `COc1cccc(Nc2nc(CN3CCOCC3)nc3sc4c(c23)CCCC4)c1`, for which the “hERG current change (%, negative = inhibition) at 10uM” value is listed as -53.1%. Consider `CC1(CCc2ccccc2)NC(=O)N(Cc2nnc(-c3ccccc3Br)o2)C1=O` (centres unmarked), for which the “hERG current change (%, negative = inhibition) at 10uM” value is -26%. Take `COC(=O)c1ccc2c(C)c(C(C)(C)O)[nH]c2c1`: the “hERG current change (%, negative = inhibition) at 10uM” value was 10.3%. As for `Cc1ccc(-n2cc(CNCCn3nc(C)cc3C)c(-c3ccc(F)cc3)n2)cc1`, the figure is -50.8%; as for `CCOC(=O)c1[nH]c(C)c(C(=O)N2CCN(c3cccc(Cl)c3)CC2)c1C`, -13.8%; as for `COc1ccccc1-c1ccc(SCC(=O)NC2CCCC2)nn1`, -24.5%. As for `Cc1nc(SCC(=O)NCc2ccco2)c2c(C)c(C)sc2n1`, the “hERG current change (%, negative = inhibition) at 10uM” value was found to be -2.85%. For `Cc1sc2nc(CN3CCCCC3)nc(Cl)c2c1C` the value was -24.5%; for `CCCCOc1ccc(C(=O)N2CCC(C)CC2)cc1`, -9.48%. For `CSc1nc2c(c(=O)[nH]1)C(c1ccncc1)C(C(=O)OC(C)C)=C(C)N2` (centres unmarked) the value was -0.441%; for `COCCCNC(=O)C1CCC(CNS(=O)(=O)c2ccc(C)cc2)CC1` (centres unmarked), 14%. `O=C(C(=O)N1CCN(Cc2ccc3c(c2)OCO3)CC1)c1c[nH]c2ccccc12`: the “hERG current change (%, negative = inhibition) at 10uM” value worked out at -11.6%.

Take `CCCCN(Cc1ccccc1)C(=O)C1CCN(Cc2sccc2C)CC1.O=C(O)C(=O)O`: the “hERG current change (%, negative = inhibition) at 10uM” value is -68.3%. For `O=C(Nc1ccccc1C(=O)O)c1ccccc1` the value was 8.69%. As for `CC(=O)c1ccc(NC(=O)Nc2ccc(Br)cc2C)cc1`, the figure is 22.3%; as for `COc1cccc(CN(C)C(=O)CCNC(=O)c2ccc(Br)cc2)c1`, 0.786%. For the compound `COc1cccc(CC2(CO)CCN(S(=O)(=O)c3ccc(OC)cc3OC)CC2)c1`, the “hERG current change (%, negative = inhibition) at 10uM” value is given as -10.7%.

With `O=C(Nc1ccc(F)cc1F)c1sccc1SCc1cccc(C(F)(F)F)c1`, the “hERG current change (%, negative = inhibition) at 10uM” value is reported as -4.52%. As for `COC(=O)c1cccc(NC(=O)Cn2nnc3ccccc32)c1`, the figure is 0.234%; as for `OC1(c2cccs2)CN(c2ccc(Cl)cc2)C2=[N+]1CCCC2.[Br-]` (centres unmarked), -59.5%; as for `CCOC(=O)C1(CCOc2ccccc2)CCN(Cc2ccccc2OC)CC1`, -71.4%. For `O=c1c2[nH]c3ccc(F)cc3c2ncn1CCN1CCOCC1` the value was -41.1%. As for `Cc1ccc(OCC(=O)N2CCC3(CC2)CC(=O)c2ccccc2O3)cc1`, the figure is -73.3%; as for `CC1Cc2cc(/C(O)=C3/C(=O)C(=O)N(CCCn4ccnc4)C3c3ccc(Br)cc3)ccc2O1` (centres unmarked), 6.07%. On to `Cc1ccc2nc(-c3ccncc3)c(NC3CCCCC3)n2c1`, for which the “hERG current change (%, negative = inhibition) at 10uM” value was 9.35%. As for `O=c1c2ccccc2nc2c3ccccc3c(NCc3ccccn3)nn12`, the figure is -13.5%; as for `O=C(NCCOc1ccccc1F)c1ccc2c(=O)n3c(nc2c1)CCC3`, -20.8%. As for `COC(=O)C1=C[C@@H](C(=O)OC)[C@@H]2C3=C(C(=O)[C@]2(C)NC(=O)c2ccccc2)[C@H](C)n2c(=O)n(-c4ccccc4)c(=O)n2[C@@H]3C1`, the figure is 7.6%.

For the origin of these results see article PMC4336329 (PLoS ONE, 2015).
